About 83,000 compounds went through this panel and 20% of them were active in at least one assay; those are over-represented in the sample as a whole.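 Step 1: grow cells in 96-well plates. Step 2: add test compound at a single concentration. Step 3: incubate 48 h. Step 4: record percent growth.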 Values without a mark were called inactive. Active and inactive are the calls of the source. The calls were made as follows: active = growth percent below 10; inactive = the rest.
How the values were obtained:
Assay in all cases: NCI-60 one-dose screen, 48 h (100 = growth as untreated, 0 = no growth, -100 = all killed)
Details in all cases: 10 µM
[1] = system: DU-145 prostate
[2] = system: K-562 leukemia
[3] = system: MALME-3M melanoma
[4] = system: MDA-MB-231 breast
[5] = system: RXF 393 renal
[6] = system: SF-268 CNS
[7] = system: SF-295 CNS
[8] = system: SF-539 CNS
[9] = system: UACC-257 melanoma
[10] = system: M14 melanoma

SMILES	growth [1]	growth [2]	growth [3]	growth [4]	growth [5]	growth [6]	growth [7]	growth [8]	growth [9]	growth [10]
CCOC(=S)Sc1ccc([N+](=O)[O-])cc1[N+](=O)[O-]	95.5%	7.81% (active)	84.1%	88.4%	108%	104%	99.2%	26.2%	79.2%	36.2%
COc1ccc(-c2nc(-c3nc4ccc(C)cc4[nH]3)c3ccccn23)cc1	52.2%	20.4%	85.3%	32.9%	66.5%	45%	8.6% (active)	82.4%	57.6%	46.5%
CCCCn1c(=O)[nH]c(N)c(C(c2ccc(Cl)cc2)c2c(N)[nH]c(=O)n(CCCC)c2=O)c1=O	65.7%	28.7%	68.9%	54.4%	18.7%	38.1%	35.2%	43.9%	41%	35%
CCn1nc(-c2ccc(C(=O)OC)cc2)nc2c(=O)n(C)c(=O)nc1-2	77.6%	80.9%	29.1%	15.8%	13.9%	60.7%	36.8%	2.03% (active)	105%	78.3%
CCCCCCCCCCSC(=N)N (tested in a mixture with another compound)	79.6%	9.73% (active)	82.7%	7.07% (active)	64.5%	79.1%	94.4%	83.4%	99.5%	65.5%
O=C(c1ccccc1)C(Nc1ccccc1)c1ccccc1 (stereo not given)	100%	90.5%	90%	89.7%	103%	93.1%	90.7%	96.7%	93.4%	97.5%
NC1CCC(Nc2nc(NCc3ccc(-c4ccco4)nc3)c3ncn(C4CCCC4)c3n2)CC1 (stereo not given)	6.46% (active)	2.46% (active)	-40.6% (active)	3.81% (active)	-50.5% (active)	0.711% (active)	0.17% (active)	-25.7% (active)	-8.84% (active)	-23.5% (active)
COc1cc(-c2nc3ccccc3[nH]2)ccc1OCC(=O)N=Nc1c(O)[nH]c2ccccc12	99.7%	17.5%	54.6%	88.8%	106%	94.1%	95.9%	97.8%	105%	83.3%
CC(=O)n1nc(C(=O)OC(C)(C)C)c2cc(F)c(F)cc21	102%	110%	98.7%	94%	126%	101%	101%	104%	113%	90.9%
C[C@@H]1N=C(c2ccc(Br)cc2)Nc2nc3ccccn3c2C1=O	87.7%	24.3%	51.8%	52.7%	68.2%	83.4%	40.9%	74.6%	69.9%	31.8%
Cc1cc(OI)c(C(C)C)cc1-c1cc(C(C)C)c(OI)cc1C	101%	98.8%	105%	104%	101%	96.8%	101%	94.3%	101%	104%
Oc1cc(O)c(Br)cc1Br	107%	97.5%	120%	112%	110%	100%	98.7%	96.4%	102%	92.9%
CCN(CC)c1ccc(/C=C/C2=[N+](C)c3ccccc3C2(C)C)c(C)c1	20.3%	6.13% (active)	-33.4% (active)	-1.06% (active)	29.5%	22.7%	4.27% (active)	18%	-15.9% (active)	10.5%
CCc1cc2n(n1)-c1ncc(C(=O)OC)cc1Oc1ccccc1-2	111%	102%	120%	102%	114%	103%	101%	97.9%	104%	108%
COc1ccccc1NC1=C(N2CCCCC2)C(=O)c2ccccc2C1=O	105%	75.5%	96.9%	83%	67.1%	88.8%	67.1%	93.6%	76.7%	89.9%
CCc1nn2c(-c3ccccc3)c(-c3cc(OC)c(OC)c(OC)c3)nc2s1	102%	92.1%	62.4%	76.8%	88.9%	96%	89.1%	97.3%	107%	99.1%
CCOC(=O)[C@@H]1[C@H](c2ccccc2)[C@H]([N+](=O)[O-])[C@H](c2cn(-c3ccccc3)nc2C)N1Cc1ccccc1	94.4%	61.4%	81%	68.2%	69.9%	68.4%	81.8%	81.7%	64.2%	76.5%
N#Cc1c(-c2ccccc2)nc(SCC(=O)N2CCOCC2)[nH]c1=O	112%	89.8%	92.4%	114%	117%	104%	97.1%	97.1%	97%	100%
OC(CNC1CCCC1)Cn1c2ccccc2c2ccccc21 (stereo not given)	23%	3.31% (active)	-70.8% (active)	-23.9% (active)	31.2%	44.8%	-29.8% (active)	-69.9% (active)	-13.2% (active)	-68.1% (active)
COc1ccc(S(=O)(=O)Nc2ccc(OCc3nnc(-c4ccc(Cl)cc4)o3)c(F)c2)cc1	76.7%	43.2%	67.8%	54.6%	63.1%	59.9%	43.8%	70.5%	23.3%	78%
Cc1noc(C)c1-c1ccc2nc(NC(=O)[C@H]3CCN(C#N)C3)cn2c1	89.7%	40.5%	75.6%	68.2%	83.4%	91.3%	97%	82.3%	82.1%	77.9%
CCCCCCCOc1cccc(/C=C2/C(=O)N=C3SCCCN32)c1	55.7%	37%	81.6%	65.8%	83.7%	85%	75.1%	92.7%	68.4%	71%
Cc1ccc(C)c(S(=O)(=O)NC2c3ccccc3Oc3ccccc32)c1	112%	90%	93.2%	95.2%	91.3%	95%	98.1%	97.3%	109%	101%
COc1ccc(C2C=C(c3ccc(Cl)c(Cl)c3)N=C3SC(C)=CN32)cc1 (stereo not given)	100%	83.2%	90.2%	101%	83%	97.2%	87.3%	95.7%	109%	97.3%
CCC(O)c1ccc(Br)cc1NC(=O)c1cccc(Cl)c1 (stereo not given)	27.9%	8.78% (active)	-3.37% (active)	-1.69% (active)	16.3%	18.7%	9.43% (active)	2.67% (active)	7.67% (active)	0.116% (active)
COCCOC(=O)NC(=O)Nc1ccc(C(=O)c2ccc(Cl)cc2)cc1	38.2%	11.7%	56.8%	49.8%	40%	55.2%	21.9%	15.4%	50.8%	20.2%
CCN(CC)CCOC(=O)c1ccc(N=Nc2ccc(O)c(OC)c2)cc1	108%	95.3%	97%	110%	89.4%	94.7%	101%	96.4%	96.5%	103%

— PubChem BioAssay (NCI)
